Measurements: PubChem BioAssay AID463173 (ICCB-Longwood Screening Facility, Harvard Medical School, 2010)
“And” between values parts separate entries of the source, which are not always exact repeats. Equal values may be shown once. Among all 52,000 compounds or so, about 4,300 (8.3%) were called active. The sample holds actives, similar compounds and a random draw of the others, so the mix is not that of the screen. Rule as the data show it: active = survival mostly below about 52% (no sharp cut-off); inactive = mostly above about 56%. A structure can be active in one record and inactive in another.

The compounds below were run on DeltatarO mutant (assay: S. aureus survival, RN4220 and DeltatarO strains – OD600, teichoic acid synthesis inhibitors, primary screen (AID 463173)). Conditions: S. aureus RN4220 wild type/DeltatarO growth, OD600, 18 h, stronger effect = lower value, screened at 18.75 µg/mL (by protocol).
`c1coc(CNc2ncnc3sc4c(c23)CCCC4)c1` was tested, and the survival was 107% (inactive).
`Cc1ccc(CNC(=O)CCc2nc3cccnc3n2Cc2ccccc2)cc1` was tested, and the survival was 74% (inactive).
For `Nc1ccc2nc(CN3CCOCC3)[nH]c2c1`, the survival was 88% (inactive).
`CCc1ccc(C(=O)CSc2nc(-c3ccccc3)nc3c2CCCC3)cc1` was tested, and the survival was 60% (inactive).
With `O=C(CSc1nc2ccccc2n1CC(=O)Nc1ccc(F)cc1F)Nc1ccc(F)cc1` the survival was 89% (inactive).
`CC1CCCN(CCCNC(=O)c2ccc3c(c2)N(Cc2ccc(Cl)cc2)C(=O)c2ccccc2S3(=O)=O)C1` (stereo not given) was tested, and the survival was 145% (inactive).
For `CCC1(C)CC(=O)c2c(ccc3oc(C(=O)Nc4ccc(C(C)=O)cc4)c(C)c23)O1` (stereo not given), the survival was 78% (inactive).
With `Cc1ccc(CNC(=O)c2cc3c(=O)n4cccc(C)c4nc3s2)cc1` the survival was 54% (active).
With `CCOC(=O)C(C)Sc1nc(-c2ccccc2)ccc1C#N` (stereo not given) the survival was 82% (inactive) and -1% (active).
For `Cc1c(C(=O)NCc2ccccc2)sc2nc3n(c(=O)c12)CCCCC3`, the survival was 56% (inactive).
`CCOc1ccccc1NC(=O)CSc1ncc2c(n1)-c1ccccc1N(CC)S2(=O)=O` was tested, and the survival was 92% (inactive).
In the case of `CCOc1ccc(NC(=O)CSC2=Nc3ccccc3C3=NC(CCC(=O)NCc4cccs4)C(=O)N23)cc1` (stereo not given), the survival is reported as 70% (inactive).
`Cc1ccc(CN2CCSc3ccc(C(=O)N4CCN(c5ccccc5)CC4)cc32)cc1` was tested, and the survival was 63% (inactive).
With `CCCCCSc1nnc2c(n1)OC(CC)Nc1ccc(Br)cc1-2` (stereo not given) the survival was 63% (inactive).
In the case of `CCOc1cccc2cc(-c3nc(-c4ccccc4C)no3)c(=O)oc12`, the survival is reported as 76% (inactive).
With `CC(C)N(C(=O)c1cc2c(Cl)nc3ccccc3c2s1)C1CCCCC1` the survival was 16% (active).
In the case of `CC(=O)Nc1ccc(S(=O)(=O)Nc2cccc(-c3ccc(N4CCCCCC4)nn3)c2)cc1`, the survival is reported as 83% (inactive).
In the case of `Cc1noc(/C=C/N(C)C)c1S(=O)(=O)N1CCCC(C(=O)Nc2cccc(F)c2)C1` (stereo not given), the survival is reported as 90% (inactive).
For `Cc1cn2c(=O)cc(COC(=O)c3ccc(NC(=O)C(C)Oc4ccccc4)cc3)nc2s1` (stereo not given), the survival was 8% (active).
`COc1ccc(/C=C/C(=O)Nc2ccc3nc(N4CCC(C)CC4)cc(C)c3c2)cc1OC` was tested, and the survival was 51% (inactive).
`CSc1ccc(CCNC(=O)C(C)n2nc(C)c3c(C)n(-c4ccccc4)nc3c2=O)cc1` (stereo not given) was tested, and the survival was 46% (active).
`Cc1ccc(C)c(Nc2nnc(-c3ccc(C)c(S(=O)(=O)N4CCN(C)CC4)c3)c3ccccc23)c1` was tested, and the survival was 84% (inactive).
`COc1ccc(Cl)cc1NC(=O)CCc1c(C)nc2c(c1C)c(=O)n(C)c(=O)n2C` was tested, and the survival was 94% (inactive).
In the case of `CC(=O)Nc1ccc(S(=O)(=O)N2CCC(N3CCN(Cc4ccc(C)cc4)C(=O)C3=O)CC2)cc1`, the survival is reported as 83% (inactive).
`CCOc1ccccc1N1CC(c2nc3ccccc3n2CCCCOc2cc(C)ccc2C)CC1=O` (stereo not given) was tested, and the survival was 47% (active).
`CC(C)c1ccc(-c2noc(SCC(=O)N3CCCCC3)n2)cc1` was tested, and the survival was 72% (inactive).
With `COc1ccc(N2CC(NC(=O)C(c3ccccc3)c3ccccc3)CC2=O)cc1OC` (stereo not given) the survival was 90% (inactive).
For `Cc1ccc(S(=O)(=O)c2nnn3c2nc(NC2CCCCC2)c2sccc23)cc1C`, the survival was 35% (active).
For `CCn1cc(C(=O)NCCc2ccc(Cl)cc2)c(=O)c2cc(S(=O)(=O)N3CCC(C)CC3)ccc21`, the survival was 105% (inactive).
`CCC(Sc1nc2ncccc2o1)C(=O)Nc1ccc(OC)c(OC)c1` (stereo not given) was tested, and the survival was 79% (inactive).
With `COc1cc(C2N=C(N)Nc3nc4ccccc4n32)ccc1OCCC(C)C` (stereo not given) the survival was 68% (inactive).
In the case of `Cc1cccc(C(=O)Nc2nnc(S(=O)(=O)N(C)Cc3ccco3)s2)c1`, the survival is reported as 25% (active).
In the case of `CCOC(=O)c1ccccc1NC(=O)N1CCOc2ccc(Cl)cc21`, the survival is reported as 99% (inactive).
In the case of `CCc1ccc(NC(=O)C2(c3cccs3)CCOCC2)cc1`, the survival is reported as 73% (inactive).
`CCOc1cc(CNc2ccc(O)cc2)cc(Cl)c1OCc1ccccc1` was tested, and the survival was 1% (active).
In the case of `Cc1ccc(NC(=O)c2cccc3c(=O)c4c([nH]c23)CCCC4)c(C)c1`, the survival is reported as 69% (inactive).
For `CCC(C)NC(=O)c1c(C)oc2ncn(CC(C)C)c(=O)c12` (stereo not given), the survival was 79% (inactive).
`COc1ccc(S(=O)(=O)c2cc3cc(C(C)(C)C)cc(O)c3oc2=O)cc1` was tested, and the survival was 26% (active).
In the case of `Cc1ccc2oc(-c3ccc(C)c(NC(=O)c4ccc(C(C)(C)C)cc4)c3)nc2c1`, the survival is reported as 136% (inactive).
For `O=C(Cn1cc(S(=O)(=O)N2CCCC2)c(S(=O)(=O)N2CCCC2)c1)Nc1cccc(F)c1`, the survival was 98% (inactive).
For `CC(C)c1ccc(NS(=O)(=O)c2cc(Br)cc3c2N(C(=O)C2CC2)CC3)cc1`, the survival was 56% (inactive).
In the case of `CCCc1cc(=O)[nH]c(Nc2ccc(C)c(O)c2)n1`, the survival is reported as 57% (inactive).
`CCc1cccc(NC(=O)c2c(C)oc3nc(C)nc(N4CCCC4)c23)c1` was tested, and the survival was 103% (inactive).
In the case of `CSc1nc2sc3c(c2c(=O)n1-c1ccccc1)CCC(C(C)(C)C)C3` (stereo not given), the survival is reported as 18% (active).
In the case of `COc1cccc(CNC(=O)Cn2c(=O)c3cccn3c3ccc(F)cc32)c1OC`, the survival is reported as 103% (inactive).
`Cc1ccc(-n2nnnc2CNC(=O)c2cc(C(F)(F)F)cc(C(F)(F)F)c2)cc1C` was tested, and the survival was 0% (active).
For `COc1ccc(Nc2nc(N)c3cc(OC)c(OC)cc3n2)cc1`, the survival was 87% (inactive).
With `COC(=O)c1cc(NC(=O)Cn2ncc3c([nH]c4ccccc43)c2=O)cc(C(=O)OC)c1` the survival was 66% (inactive).
`CCCCOc1ccc(CNC(=O)CCCN2C(=O)CSc3c2c(C)nn3-c2ccccc2)cc1` was tested, and the survival was 72% (inactive).
In the case of `Cc1cccc2c1-c1sc(C(=O)N(C)c3cccc(Cl)c3)cc1CO2`, the survival is reported as 0% (active).
In the case of `COc1ccc(-c2cc(C)no2)cc1S(=O)(=O)N1CC(C)Oc2ccccc21` (stereo not given), the survival is reported as -5% (active).
With `CCOC(=O)c1c(NC(=O)c2ccc(C)cc2)sc2c1CCCCC2` the survival was -2% (active).
In the case of `COc1ccc(C(C)=O)cc1CSc1nc(NCCc2ccccc2)c2ccccc2n1`, the survival is reported as 60% (inactive).
With `COc1ccccc1OCCCCn1c(-c2ccc(Cl)cc2)nc2ccccc2c1=O` the survival was 59% (inactive).
In the case of `O=C1CC(c2ccccc2)Sc2ccccc2N1Cc1ccccc1F` (stereo not given), the survival is reported as 96% (inactive).
For `CC(=O)c1cccc(NC(=O)Cn2cc(C(=O)c3cccc(Cl)c3)c(=O)c3ccc(C)nc32)c1`, the survival was 56% (inactive).
With `CCOc1ccc(NC(=O)CSc2oc(-c3cccs3)nc2S(=O)(=O)c2ccc(Cl)cc2)cc1` the survival was 63% (inactive).
`Cc1c(NC(=O)c2ccc(-c3ccc(F)cc3)o2)cccc1-c1nc2ncccc2o1` was tested, and the survival was 55% (inactive).
In the case of `CCCCN(Cc1ccccc1)S(=O)(=O)c1cc(Br)cc2c1N(C(=O)C1CC1)CC2`, the survival is reported as 57% (inactive).
For `COC(=O)c1ccc(Cn2c(SCC(=O)NCc3ccccc3)nc3ccccc32)cc1`, the survival was 102% (inactive).
In the case of `CCOC(=O)c1cc(-c2ccccc2)n(CC(=O)NCc2ccccc2OC)c1C`, the survival is reported as 101% (inactive).
`O=C(Nc1cc(F)ccc1F)C1COc2ccccc2C1` (stereo not given) was tested, and the survival was 69% (inactive).
For `CCc1cccc(NC(=O)C2CCC(CNS(=O)(=O)c3ccc(Br)s3)CC2)c1` (stereo not given), the survival was 79% (inactive).
For `CC(=O)Nc1ccc(S(=O)(=O)N2CCN(Cc3ccccc3Cl)CC2)cc1`, the survival was 62% (active).
`COc1ccc(NC(=O)CSc2nncn3c2cc2occc23)c(OC)c1` was tested, and the survival was 69% (inactive).
`Cc1ccc2nc(N3CCN(c4ccccc4F)CC3)c3nnnn3c2c1` was tested, and the survival was 87% (inactive).
For `NNc1nc2ccccc2c(=O)n1Cc1ccccc1`, the survival was 100% (inactive).
With `COc1ccccc1CNC(=O)CCS(=O)(=O)c1ccc2c(c1)CC(C)N2C(=O)C1CC1` (stereo not given) the survival was 8% (active).
`COc1cc(NC(=O)Cn2nc(C(F)(F)F)c3c2CCCC3)c(OC)cc1Cl` was tested, and the survival was 78% (inactive).
In the case of `COc1cc(NC(=O)Cn2cnc3sc(C)c(S(=O)(=O)N4CCC(C)CC4)c3c2=O)cc(OC)c1OC`, the survival is reported as 111% (inactive).
In the case of `CC(C)Cn1c(SCc2cccc(F)c2)nc2ccsc2c1=O`, the survival is reported as 74% (inactive).
In the case of `Cn1c(=O)oc2cc(S(=O)(=O)N3CCC(C(=O)N4CCN(c5ccccc5F)CC4)CC3)ccc21`, the survival is reported as 80% (inactive).
In the case of `CCOc1ccc(C(=O)NCc2ccc3c(c2)CCN3C(=O)c2ccccc2)cc1`, the survival is reported as -2% (active).
In the case of `Cc1ccccc1NC(=O)Nc1nnc(N2CCCCCC2)s1`, the survival is reported as 94% (inactive).
For `CCCCSc1ncnc2c1c(-c1ccccc1)cn2-c1cccc(F)c1`, the survival was 78% (inactive).
`COc1ccc(N(Cc2cc3ccccc3[nH]c2=O)C(=O)c2cccc(Cl)c2)cc1` was tested, and the survival was 87% (inactive).
In the case of `O=C(c1ccccc1)N1CCC(O)(c2cccnc2)CC1`, the survival is reported as 70% (inactive).
For `COc1cc(C(=O)Nc2c(C(=O)Nc3ccccc3F)oc3ccccc23)cc(OC)c1OC`, the survival was 52% (inactive).
`O=C(COc1ccc(Cl)cc1)OCc1cc(=O)n2nc(C3CC3)sc2n1` was tested, and the survival was 83% (inactive).
`Cc1ccc(C)c(N2CCN(S(=O)(=O)c3ccc4c(c3)OCCO4)CC2)c1` was tested, and the survival was 76% (inactive).
For `Fc1ccccc1N1CCN(c2ncnc3onc(-c4cccc(Cl)c4)c23)CC1`, the survival was 53% (inactive).
`CCOc1ccc(CCNC(=O)Cn2ncn3c(cc4ccccc43)c2=O)cc1OCC` was tested, and the survival was 85% (inactive).
With `COc1ccc(CNC(=O)c2nc(S(=O)(=O)Cc3ccccc3)ncc2Cl)cc1` the survival was 18% (active).
`Cn1c(C(=O)NCc2cccc(Cl)c2)cc2oc3ccccc3c21` was tested, and the survival was 85% (inactive).
With `CC(C)c1ccccc1NC(=O)CN(c1ccccc1)S(=O)(=O)N(C)C` the survival was 81% (inactive).
`Cc1cccc(NC(=O)N2CCN3CCCCC3C2)c1C` (stereo not given) was tested, and the survival was 77% (inactive).
In the case of `CCOc1ccc(CCNC(=O)CCCc2nnc3n(CCCOC)c(=O)c4sccc4n23)cc1`, the survival is reported as 91% (inactive).
`Cc1ccc2nc(-c3cccc(NC(=O)c4cccc5ccccc45)c3)oc2c1` was tested, and the survival was 50% (inactive).
For `Cc1ccc(Nc2nnc(-c3ccc(C)c(S(=O)(=O)N4CCN(C)CC4)c3)c3ccccc23)cc1`, the survival was 80% (inactive).
For `COc1ccc(CNC(=O)C(=O)NCC(c2cccs2)S(=O)(=O)c2cccs2)cc1` (stereo not given), the survival was 89% (inactive).
